A selection: hits, their analogues and other compounds. The true share with any hit is near 22%.
CYP2C19 inh – inhibitors of human CYP2C19; inhibition, % at 5 µM; P33261; 96,000 compounds, 21% hits; CYP2C19 Supersomes, luciferin-H EGE luminescence, 30 min; AID 778;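 active = CYP2C19 inhibition above a set limit at 5 µM in the primary screen, cut at about 50% in these data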
F-actin modifier – modifiers of cytoskeleton assembly | inhibition, % at 2 µM | 91,000 compounds, 0.18% hits | HUVEC TNFa F-actin phalloidin imaging, high content;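 active = inhibition above the batch mean plus 3 SD and confirmed as a hit by visual image inspection, cut at about 30% in these data, passing the limit was not always enough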
CYP2C9 activ – CYP2C9 (human) activation. activation factor at 5 µM. AID 1024. P11712. recombinant CYP2C9, luciferin-H conversion, luminescence; active compounds read high; factor 1 = untreated enzyme, 0 = blocked. 96,000 compounds, 1.4% hits;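 active = activation factor of 2 or more for CYP2C9 at a 5 µM dose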
Target sequence (P11712 whole entry, looked up): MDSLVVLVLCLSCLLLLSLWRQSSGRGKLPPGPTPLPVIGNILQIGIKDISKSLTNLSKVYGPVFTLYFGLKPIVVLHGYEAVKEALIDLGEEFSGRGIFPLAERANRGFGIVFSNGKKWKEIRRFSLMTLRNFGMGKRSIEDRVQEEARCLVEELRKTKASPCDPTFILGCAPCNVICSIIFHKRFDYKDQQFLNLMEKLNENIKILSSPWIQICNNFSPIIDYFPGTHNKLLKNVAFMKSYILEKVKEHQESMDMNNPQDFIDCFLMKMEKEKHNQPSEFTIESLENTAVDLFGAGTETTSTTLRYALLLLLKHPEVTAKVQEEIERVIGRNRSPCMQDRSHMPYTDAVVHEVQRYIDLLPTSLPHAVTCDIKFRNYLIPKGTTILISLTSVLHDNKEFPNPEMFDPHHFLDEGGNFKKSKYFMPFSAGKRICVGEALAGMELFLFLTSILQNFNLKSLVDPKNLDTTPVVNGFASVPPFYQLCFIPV
E-sel TNF inh – blocks E-selectin expression induced by TNF alpha | 120,000 compounds, 0.71% hits | inhibition, % at 2 µM | AID 1246 | HUVEC TNFa-induced E-selectin immunofluorescence, high content;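 active = inhibition above the batch mean plus 3 SD, and confirmed as a hit on visual image review, cut at about 43% in these data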
CYP2C9 inh – human CYP2C9 inhibition; CYP2C9 Supersomes, luciferin-H conversion, luminescence; inhibition, % at 5 µM; 96,000 compounds, 20% hits; AID 777;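 active = blocking of liver enzyme CYP2C9 beyond about 50% at 5 µM, limit read from the data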
CYP2C19 activ – cytochrome P450 2C19 (human) activation; recombinant CYP2C19, luciferin-H EGE luminescence; active compounds read high; 0 = fully inhibited enzyme, 1 = untreated enzyme; activation factor at 5 µM; 96,000 tested, under 10 active; AID 1025;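 active = activation factor of at least 2 at 5 µM in the primary screen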
Each line names hits and unclear results; the compound was inactive in the other large screens.

COc1ccc(OC)c2[nH]c(=O)c(CCNS(=O)(=O)c3ccccc3)cc12	none (no result: F-actin modifier)
CN(C)c1ccc(/C=N\NC(=O)c2csnn2)cc1	none (no result: F-actin modifier)
O=C(N/C(=C\c1ccccc1Cl)C(=O)N1CCOCC1)c1ccc([N+](=O)[O-])cc1	none (no result: CYP2C19 inh, F-actin modifier, CYP2C9 activ, CYP2C9 inh, CYP2C19 activ)
CCCCn1c(NCc2ccc3c(c2)OCO3)nc2ccccc21	none (no result: CYP2C19 inh, CYP2C9 activ, CYP2C9 inh, CYP2C19 activ)
CC(=O)Nc1ccc(S(=O)(=O)N2CCC(n3cnc4cc(F)ccc43)CC2)cc1	CYP2C9 inh 60
CCn1c(SCC(=O)Nc2nc(C)cs2)nnc1-c1ccco1	none
COC(=O)Cn1nc(-c2ccccc2)c2ccccc2c1=O	none (no result: F-actin modifier)
Cc1ccc(CCC(=O)Nc2nccs2)o1	CYP2C19 inh 63
CC(C)(C)OC(=O)N1CC=C2C(C#N)=C(N)C(C#N)(C#N)[C@H](c3cccnc3)[C@H]2C1	none (no result: F-actin modifier)
CC(C)c1ccccc1OCC(=O)NCC(c1cccs1)N1CCOCC1 (stereo not given)	CYP2C19 inh 68
Cc1cc(C=O)c2c(c1)C=CC1(Oc3ccccc3C(=O)N1C)O2 (stereo not given)	none (no result: CYP2C19 inh, CYP2C9 activ, CYP2C9 inh, CYP2C19 activ)
CCn1c(SCC(=O)Nc2ccc3c(c2)c2ccccc2n3CC)nnc1-c1ccco1	CYP2C19 inh 85.0
CS(=O)(=O)N(CC(=O)N1CCOCC1)Cc1ccc(Cl)cc1	CYP2C19 inh 56.2
Cc1cc(C(=O)CSc2nc3ccccc3[nH]2)c(C)n1C	CYP2C19 inh 87.1, CYP2C9 inh 60.3
Cc1cccc(OCCCC(=O)N2CCCc3ccccc32)c1C	CYP2C19 inh 83
COc1cccc(C2C(C(C)=O)=C(O)C(=O)N2CCNCCO)c1 (stereo not given)	none (no result: CYP2C19 inh, F-actin modifier, CYP2C9 activ, CYP2C9 inh, CYP2C19 activ)
CCCC(=O)NC(Nc1ccccc1F)C(Cl)(Cl)Cl (stereo not given)	CYP2C19 inh 53, CYP2C9 inh 57
Cc1ccccc1C1CC(c2ccc(F)cc2)Nc2nc(N)nn21 (stereo not given)	CYP2C19 inh 69, CYP2C9 inh 84 (no result: E-sel TNF inh)
Cc1ccc(C)c(-n2c(SCC(N)=O)nnc2-c2ccccn2)c1	none
CCOc1ccc(C2C=C(c3ccccc3)Nc3nnnn32)cc1 (stereo not given)	CYP2C19 inh 64, CYP2C9 inh 62
CC(c1ccco1)N(C(=O)c1ccc(Cl)s1)c1ccccn1 (stereo not given)	CYP2C19 inh 89, CYP2C9 inh 59 (no result: E-sel TNF inh)
CC(C)CN(Cc1c(O)ccc2c3c(c(=O)oc12)CCC3)CC(C)C	none
Cc1ccc(S(=O)(=O)N(Cc2ccccc2)c2ccccc2C(=O)Nc2ccccc2C(=O)NCc2ccco2)cc1	none (no result: CYP2C19 inh, F-actin modifier, CYP2C9 activ, CYP2C9 inh, CYP2C19 activ)
Oc1ccc2ccccc2c1Br	none (no result: CYP2C19 inh, F-actin modifier, CYP2C9 activ, CYP2C9 inh, CYP2C19 activ)
CCOc1ccccc1N1CCN(C(=O)c2c(-c3ccccc3Cl)noc2C)CC1	none (no result: CYP2C19 inh, F-actin modifier, CYP2C9 activ, CYP2C9 inh, CYP2C19 activ)
O=C(OCn1ncc(Br)c(Br)c1=O)c1ccccc1Cl	CYP2C19 inh 56.6 (no result: E-sel TNF inh)
O=C(COc1ccc(S(=O)(=O)N2CCCC2)cc1Cl)N1CCN(c2ccccc2)CC1	CYP2C19 inh 88, CYP2C9 inh 85
O=C(NCc1ccncc1)c1ccc(Br)cc1	CYP2C19 inh 51.4, F-actin modifier inconclusive
O=C(NC1CCCCC1)N(CCO)Cc1cc2cc3c(cc2[nH]c1=O)OCCO3	CYP2C9 inh 53.2
COc1ccc(/C=C(/C(=O)Nc2ccccc2C(=O)NC(C)C)c2ccccc2)cc1	CYP2C9 inh 60
Cc1c(-c2ccccc2)oc2c(C(=O)OCC(=O)Nc3ccc(C(N)=O)cc3)cccc2c1=O	none (no result: CYP2C19 inh, F-actin modifier, CYP2C9 activ, CYP2C9 inh, CYP2C19 activ)
O=c1c2ccccc2c2c(O)nc(-c3ccccc3)n2n1Cc1ccccc1	CYP2C9 inh 53.9
COc1cc(OC)cc(C(=O)NCC2CCCO2)c1 (stereo not given)	none (no result: F-actin modifier)
FC(F)(F)c1ccccc1NC1=NCCC1	none (no result: CYP2C19 inh, F-actin modifier, CYP2C9 activ, CYP2C9 inh, CYP2C19 activ)
CCOc1ccc(-n2c(N)c(-c3nc4ccccc4n3C)c3nc4ccccc4nc32)cc1	none (no result: CYP2C19 inh, F-actin modifier, CYP2C9 activ, CYP2C9 inh, CYP2C19 activ)
Cc1ccc(S(=O)(=O)N(CC(=O)NCCC2=CCCCC2)Cc2ccccc2F)cc1	CYP2C9 inh 51.7
O=c1oc2ccccc2c(Nc2cccc(O)c2)c1[N+](=O)[O-]	CYP2C19 inh 91
Cc1ccc(-n2nc(C)c3c2OC(N)=C(C#N)C3c2ccccc2F)cc1 (stereo not given)	none
CS(=O)(=O)N(Cc1ccccc1)c1ccccc1C(=O)N1CCN(c2ccccc2)CC1	CYP2C19 inh 94, CYP2C9 inh 72 (no result: F-actin modifier)
COc1nc(-c2ccc(C)cc2)ccc1-c1noc(-c2cccnc2)n1	none (no result: F-actin modifier, E-sel TNF inh)
COc1ccc(N2CSC3=C(C#N)C(c4cc(OC)c(OC)cc4OC)CC(=O)N3C2)c(OC)c1 (stereo not given)	none
COc1ccc(CN(C(=O)Cc2cccs2)C(C(=O)NC2CCCC2)c2ccncc2)cc1 (stereo not given)	CYP2C19 inh 80, CYP2C9 inh 67 (no result: E-sel TNF inh)
CC1(C)Cc2c(C#N)c(N3CCCC3)nc(-c3ccco3)c2CO1	CYP2C19 inh 51, CYP2C9 inh 91 (no result: F-actin modifier, E-sel TNF inh)
O=C1Cc2ccccc2C(c2ccccc2)N1 (stereo not given)	none (no result: E-sel TNF inh)
COCCOC(=O)C(C#N)c1nc2ccccc2nc1N1CCCC1 (stereo not given)	CYP2C19 inh 85, CYP2C9 inh 79
COC(=O)c1ccc(N2CCN(CC(=O)c3ccc(-c4ccccc4)cc3)CC2)c([N+](=O)[O-])c1	CYP2C9 inh 50
O=C1c2ccccc2CCC12N=NCC2c1ccc(Br)cc1 (stereo not given)	CYP2C19 inh 99
CC(C)(C)NC(=O)CSc1nnc(NC(=O)CCn2cnc3ccccc3c2=O)s1	none
C=CCn1c(N)c(C(=O)NCC2CCCO2)c2nc3ccccc3nc21 (stereo not given)	none
CCOC(=O)c1cc2sccc2n1CC(=O)Nc1ccc(OC)cc1	none
COc1ccc(/C=N/NC(=O)c2ccc(CN3c4cccc5cccc(c45)S3(=O)=O)cc2)cc1	none (no result: CYP2C19 inh, F-actin modifier, CYP2C9 activ, CYP2C9 inh, CYP2C19 activ)
COc1ccc(-c2csc(NC(=O)CCn3cnc4ccccc4c3=O)n2)cc1OC	CYP2C19 inh 85, CYP2C9 inh 66 (no result: E-sel TNF inh)
CCOc1ccc2[nH]c(=O)c(CN(Cc3ccccc3)C(=O)N3CCCC3)cc2c1	F-actin modifier 49.8
CCOC(OCC)P(=O)(c1ccccc1)c1ccccc1	none
Cc1ccc(S(=O)(=O)N2CCCC2C(=O)O)cc1 (stereo not given)	none (no result: E-sel TNF inh)
CCCOc1ccc(S(=O)(=O)n2cc(Br)c(=O)[nH]c2=O)cc1	CYP2C9 inh 98
O=C1/C(=N/n2cnnc2)c2ccccc2N1Cc1ccccc1	CYP2C19 inh 62.7
COc1ccc(CNc2nc3c(c(C(F)(F)F)n2)CCCCC3)cc1	CYP2C9 inh 53.1 (no result: F-actin modifier)
O=C(CSc1nnc(CNC(=O)c2ccco2)o1)NC1CCCC1	none
CC(=O)C1=C(C)Nc2cc(C(F)(F)F)ccc2S1	CYP2C19 inh 60.0
O=C1NN(c2ccc(Cl)c(Cl)c2)C(=O)/C1=C/c1cccc(OC(=O)c2cccs2)c1	none
COc1ccc2c(c1)c1nnc(SC)nc1n2C	none
COc1ccc(C)cc1-n1nnnc1SCC1CCCO1 (stereo not given)	CYP2C19 inh 98, CYP2C9 inh 55
O=C1C(NS(=O)(=O)c2cccs2)=C(N2CCN(c3cccc(C(F)(F)F)c3)CC2)C(=O)c2ccccc21	CYP2C9 inh 52
COc1ccc(CCNC(=O)c2nc3ncccn3n2)cc1OC	none
Cc1cc(NC(=O)c2ccccc2F)n(-c2nc3ccccc3[nH]2)n1	none

Screening results from PubChem BioAssay.
